From ChEMBL document CHEMBL3433997, “St. Jude Leishmania screening dataset” (2016)

Target: Solute carrier family 2, facilitated glucose transporter member 1 (Homo sapiens) (UniProt P11166)
Experiment: ST_JUDE_LEISH: Cytotoxicity at 2uM final concentration against transgenic Leishmania Mexicana promastigotes LmGLUT1 that are glucose transport deficient and complemented with the human glucose transporter GLUT1. Activity is measured by DNA content using SYBR green in vitro
Type: functional

Chain of Solute carrier family 2, facilitated glucose transporter member 1 (Homo sapiens) (P11166 whole entry): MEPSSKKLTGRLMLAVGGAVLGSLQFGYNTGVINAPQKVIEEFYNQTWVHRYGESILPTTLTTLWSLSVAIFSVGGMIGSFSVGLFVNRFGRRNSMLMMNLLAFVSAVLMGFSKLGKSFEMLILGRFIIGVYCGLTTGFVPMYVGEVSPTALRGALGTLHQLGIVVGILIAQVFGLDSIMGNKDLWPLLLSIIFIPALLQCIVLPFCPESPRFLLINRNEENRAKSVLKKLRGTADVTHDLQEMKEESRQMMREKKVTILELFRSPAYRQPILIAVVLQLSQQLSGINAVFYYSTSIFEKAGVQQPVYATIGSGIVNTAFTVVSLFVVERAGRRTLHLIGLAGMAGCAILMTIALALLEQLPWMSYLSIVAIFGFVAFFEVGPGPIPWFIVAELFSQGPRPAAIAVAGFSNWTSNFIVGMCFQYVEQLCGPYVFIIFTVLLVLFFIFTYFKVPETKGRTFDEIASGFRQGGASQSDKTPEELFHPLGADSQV

SMILES | inhibition [%]
CC(C(=O)NC1CCN(c2ccnc(Nc3ccc(F)cc3)n2)C1)c1ccc(Cl)cc1 (stereo not drawn) | 1.1
Cn1cc(CCNc2ccnc(N3CCC(c4ncc[nH]4)CC3)n2)c2ccccc21 | -2.77
COc1ccc(OC)c(Cc2c(C)nc3nc(N)nc(N)c3c2C)c1 | -0.27
CCCCCCn1ccc2c3c(N)nc(N)nc3ccc21 | 104
COc1nc(-n2ccc(=N)cc2)nc2ccccc12 | 12.2
CC1(C)CNCc2cc(NC(=O)/C=C/c3ccc(Cl)cc3)ccc21 | 0.41
CN1CCC(NCc2ccc(-c3cccc(S(=O)(=O)NCCc4ccccn4)c3)cc2)CC1 | 0.27
CC(C)[C@H](NC(=O)c1ccc(O)c(-c2ccc(Cl)c(Cl)c2)c1)C(=O)NCCN1CCCCC1 | -0.08
CCOc1ccc(-n2nc3c(Cl)nnc(-c4ccccc4)c3c2-c2ccccc2)cc1 | 4.48
COc1ccc2nccc([C@@H](O)CN3CCC(NCCOc4ccc(F)cc4Cl)CC3)c2c1 | 9.75
CN(C)CCNCc1ccc(-c2ccc3c(Nc4ccc(F)cc4Cl)ccnc3c2)o1 | 4.19
Cc1cccc2nc(-c3cccc(-c4ccc(NC(=O)Nc5ccc(F)c(F)c5F)cc4)c3)[nH]c12 | 1.49
O=c1cc(NCCCNCc2cc(F)cc(C(F)(F)F)c2)[nH]c2ccccc12 | -0.27
CCc1cc2c(=O)c(-c3nc(C)cs3)c([C@H](N)Cc3ccc(O)cc3)oc2cc1O | 2.9
CCCC(C)Nc1nc(C)cc(N[C@@H](Cc2ccccc2)C(=O)NCc2cccc(F)c2)n1 (stereo partly drawn) | 4.14
CCOC(=O)c1ccc(NC(=O)Nc2ccc(-c3ccc(-c4nc5cccc(C)c5[nH]4)s3)cc2)cc1 | 1.67
C[C@H](Cc1ccc(S(=O)(=O)c2ccc(C[C@@H](C)NC[C@H](O)c3cccc(Cl)c3)cc2)cc1)NC[C@H](O)c1cccc(Cl)c1 | 2.7
O=C(Nc1ccc(Cl)cc1)c1ccc(CN2CCCN(Cc3ccc(F)cc3)CC2)cc1 | 5.91
COc1ccc2nccc([C@@H](O)CN3CCC(NCc4ccc5nc[nH]c(=O)c5c4)CC3)c2c1 | 1.63
Cc1ccc(Nc2nc3cc(Nc4ccnc(Nc5cccc(CS(C)(=O)=O)c5)n4)ccc3o2)cc1 | 4.03

SMILES | inhibition [%]
O=C(Nc1ccccc1)Nc1cccc(-c2nn3c(OCC4CCCCN4)cccc3c2-c2ccncc2)c1 (stereo not drawn) | 5.24
O=C(Nc1ccc(F)cc1)NC1CCN(c2ccnc3cc(Cl)ccc23)C1 (stereo not drawn) | -0.37
CN(C(=O)Cc1ccc(Cl)cc1)C1CCN(CCCCCNC(=O)/C=C/c2ccc(Cl)c(Cl)c2)CC1 | 2.86
O=C(/C=C/c1ccc(Cl)c(Cl)c1)NCCCCCN1CCCN(C(=O)Nc2ccc(Cl)cc2)CC1 | 0.39
COc1ccc(CCNCCCCCNCCCc2ccc(Cl)cc2)cc1OC | -1.33
COC(=O)CCCCOc1c(OC)cc(Cc2cnc(N)nc2N)cc1OC | 11.2
Cc1ccc(NC(=O)Nc2ccccc2)cc1-c1ccc(C(=O)Nc2ccncc2)cc1 | 9.17
CC(C)CNc1c2c(nc3cnn(-c4c5c(nc6cn[nH]c46)CCCC5)c13)CCCC2 | -3.17
Cc1cc(=NN=CC=Cc2ccccc2)c2ccccc2[nH]1 | 1.28
O=C(Nc1cccc(-c2cccc(-c3nc4cc(F)ccc4[nH]3)c2)c1)Nc1ccc(F)c(F)c1F | 7.82
NC1CCN(CCNCc2cccc(-c3ccc(-c4nc5cc(F)ccc5[nH]4)cc3)c2)C1 (stereo not drawn) | 7.06
COc1ccc(CNC(=O)C2Cc3ccccc3CN2Cc2ccc3ccccc3c2)cc1 (stereo not drawn) | 2.51
O=C(CCc1c[nH]cn1)Nc1ccc(-c2ccc(-c3nc4ccccc4[nH]3)cc2)cc1 | 19.3
O=C(Nc1ccc2c(c1)CCC2)c1ccc(CN2CCCN(Cc3cccc(O)c3)CC2)cc1 | 11.2
COc1ccc(-c2cnc(N)nc2N)cc1Cl | 1.93
COc1cc(F)c2ncc(Cl)c([C@@H](O)CN3CCC(NCc4ccc5c(n4)NC(=O)CO5)CC3)c2c1 | 6.57
Oc1ccc(Nc2nc(NCc3ccccc3)c3ccccc3n2)cc1 | 30.1
O=C1O[C@H](c2ccccc2)[C@H](c2ccccc2)N(C(=O)OCc2ccccc2)[C@H]1Cc1ccccc1C1CCCC1 | 1.05
Cc1cccc2nc(-c3cccc(-c4ccc(CNCCNC(=O)c5ccnn5C)cc4)c3)[nH]c12 | -1.64

Target: Hexose transporter 1 (Plasmodium falciparum) (UniProt O97467)
Experiment: ST_JUDE_LEISH: Cytotoxicity at 2uM final concentration against transgenic Leishmania Mexicana promastigotes LmPfHT that are glucose transport deficient and complemented with the Plasmodium falciparum hexose transporter. Activity is measured by DNA content using SYBR green in vitro
Type: functional

SMILES | inhibition [%]
CC(C(=O)NC1CCN(c2ccnc(Nc3ccc(F)cc3)n2)C1)c1ccc(Cl)cc1 (stereo not drawn) | 0.7
Cn1cc(CCNc2ccnc(N3CCC(c4ncc[nH]4)CC3)n2)c2ccccc21 | -1.57
COc1ccc(OC)c(Cc2c(C)nc3nc(N)nc(N)c3c2C)c1 | 0.88
CCCCCCn1ccc2c3c(N)nc(N)nc3ccc21 | 101
COc1nc(-n2ccc(=N)cc2)nc2ccccc12 | 13.4
CC1(C)CNCc2cc(NC(=O)/C=C/c3ccc(Cl)cc3)ccc21 | -2.52
CN1CCC(NCc2ccc(-c3cccc(S(=O)(=O)NCCc4ccccn4)c3)cc2)CC1 | -0.63
CC(C)[C@H](NC(=O)c1ccc(O)c(-c2ccc(Cl)c(Cl)c2)c1)C(=O)NCCN1CCCCC1 | 1.9
CCOc1ccc(-n2nc3c(Cl)nnc(-c4ccccc4)c3c2-c2ccccc2)cc1 | 6.02
COc1ccc2nccc([C@@H](O)CN3CCC(NCCOc4ccc(F)cc4Cl)CC3)c2c1 | 11.6
CN(C)CCNCc1ccc(-c2ccc3c(Nc4ccc(F)cc4Cl)ccnc3c2)o1 | 6.24
Cc1cccc2nc(-c3cccc(-c4ccc(NC(=O)Nc5ccc(F)c(F)c5F)cc4)c3)[nH]c12 | 1.47
O=c1cc(NCCCNCc2cc(F)cc(C(F)(F)F)c2)[nH]c2ccccc12 | -0.14
CCc1cc2c(=O)c(-c3nc(C)cs3)c([C@H](N)Cc3ccc(O)cc3)oc2cc1O | 2.34
CCCC(C)Nc1nc(C)cc(N[C@@H](Cc2ccccc2)C(=O)NCc2cccc(F)c2)n1 (stereo partly drawn) | 4.96
CCOC(=O)c1ccc(NC(=O)Nc2ccc(-c3ccc(-c4nc5cccc(C)c5[nH]4)s3)cc2)cc1 | 0.41
C[C@H](Cc1ccc(S(=O)(=O)c2ccc(C[C@@H](C)NC[C@H](O)c3cccc(Cl)c3)cc2)cc1)NC[C@H](O)c1cccc(Cl)c1 | 4
O=C(Nc1ccc(Cl)cc1)c1ccc(CN2CCCN(Cc3ccc(F)cc3)CC2)cc1 | 1.23
COc1ccc2nccc([C@@H](O)CN3CCC(NCc4ccc5nc[nH]c(=O)c5c4)CC3)c2c1 | -1.56
Cc1ccc(Nc2nc3cc(Nc4ccnc(Nc5cccc(CS(C)(=O)=O)c5)n4)ccc3o2)cc1 | 2.49

SMILES | inhibition [%]
O=C(Nc1ccccc1)Nc1cccc(-c2nn3c(OCC4CCCCN4)cccc3c2-c2ccncc2)c1 (stereo not drawn) | 1.67
O=C(Nc1ccc(F)cc1)NC1CCN(c2ccnc3cc(Cl)ccc23)C1 (stereo not drawn) | -1.17
CN(C(=O)Cc1ccc(Cl)cc1)C1CCN(CCCCCNC(=O)/C=C/c2ccc(Cl)c(Cl)c2)CC1 | 2.1
O=C(/C=C/c1ccc(Cl)c(Cl)c1)NCCCCCN1CCCN(C(=O)Nc2ccc(Cl)cc2)CC1 | -0.48
COc1ccc(CCNCCCCCNCCCc2ccc(Cl)cc2)cc1OC | -1.18
COC(=O)CCCCOc1c(OC)cc(Cc2cnc(N)nc2N)cc1OC | 7.13
Cc1ccc(NC(=O)Nc2ccccc2)cc1-c1ccc(C(=O)Nc2ccncc2)cc1 | 7.89
CC(C)CNc1c2c(nc3cnn(-c4c5c(nc6cn[nH]c46)CCCC5)c13)CCCC2 | -1.12
Cc1cc(=NN=CC=Cc2ccccc2)c2ccccc2[nH]1 | 2.74
O=C(Nc1cccc(-c2cccc(-c3nc4cc(F)ccc4[nH]3)c2)c1)Nc1ccc(F)c(F)c1F | 7.26
NC1CCN(CCNCc2cccc(-c3ccc(-c4nc5cc(F)ccc5[nH]4)cc3)c2)C1 (stereo not drawn) | 11.1
COc1ccc(CNC(=O)C2Cc3ccccc3CN2Cc2ccc3ccccc3c2)cc1 (stereo not drawn) | 1.12
O=C(CCc1c[nH]cn1)Nc1ccc(-c2ccc(-c3nc4ccccc4[nH]3)cc2)cc1 | 16.7
O=C(Nc1ccc2c(c1)CCC2)c1ccc(CN2CCCN(Cc3cccc(O)c3)CC2)cc1 | 12.1
COc1ccc(-c2cnc(N)nc2N)cc1Cl | 1.5
COc1cc(F)c2ncc(Cl)c([C@@H](O)CN3CCC(NCc4ccc5c(n4)NC(=O)CO5)CC3)c2c1 | 3.3
Oc1ccc(Nc2nc(NCc3ccccc3)c3ccccc3n2)cc1 | 27.1
O=C1O[C@H](c2ccccc2)[C@H](c2ccccc2)N(C(=O)OCc2ccccc2)[C@H]1Cc1ccccc1C1CCCC1 | 2.14
Cc1cccc2nc(-c3cccc(-c4ccc(CNCCNC(=O)c5ccnn5C)cc4)c3)[nH]c12 | 0.67
